Among the data in ChEMBL document CHEMBL4513135, “CO-ADD screening of IQOG CSIS (Spain) compounds” are Inhibition values, retold here.

Potency and affinity values are given separately.

One test has as its system Staphylococcus aureus. As to conditions: Concentration 32 ug.mL-1; ASSAY_TEST Inhibition of Bacterial Growth; detection method Absorption (OD600); MEDIA CAMHB; plate type 384well; NBS; CORNING #3640; time 18 hr.
The next test concerns Escherichia coli. As to conditions: Concentration 32 ug.mL-1; ASSAY_TEST Inhibition of Bacterial Growth; detection method Absorption (OD600); MEDIA CAMHB; plate type 384well; NBS; CORNING #3640; time 18 hr.

Usually Inhibition stands for the relative decrease from the control value, in per cent. Take `COc1ccc(C2c3c(ccc4ccccc34)OC(=N)C2(Br)C#N)cc1` (stereo unspecified): the Inhibition in the test on Staphylococcus aureus is recorded as 26.69%; in the test on Escherichia coli, -14.26%.
For `C#CCN(C)c1ncc(C#N)c(N)n1` the same measures were 39.34% and -4.49%.
For `N#CC1=C(Cl)Oc2c(ccc3ccccc23)C1c1ccccc1` (stereo unspecified), the Inhibition with Staphylococcus aureus is on record as 14.99%; in the test on Escherichia coli, -36.62%.
Turning to `O=C(N/N=C/c1cccc(Cl)c1)c1cc2ccccc2[nH]1`, the results for the Inhibition in the test with Staphylococcus aureus and in the test on Escherichia coli were -16.68% and -12.27%, respectively.
As for `N#CC1(Br)C(=NBr)Oc2c(ccc3ccccc23)C1c1ccccc1[N+](=O)[O-]` (stereo unspecified), the Inhibition with Staphylococcus aureus is 52.21%; in the test with Escherichia coli it was -16.66%.
`CN(C)c1ccc(C(=NNC(=O)c2cc3ccccc3[nH]2)c2ccc(N(C)C)cc2)cc1`: the Inhibition in the test with Staphylococcus aureus is given as -9.28%; in the test on Escherichia coli it was -3.28%.
Take `CCC(CC)NNC(=O)c1cc2ccccc2n1C`: the Inhibition was 11.92% in the test on Staphylococcus aureus and 13.68% in the test on Escherichia coli.
Consider `C#CCNc1nc(NCCCC2CCN(Cc3ccccc3)CC2)c(C#N)cc1C#N.Cl`, for which the Inhibition in the test on Staphylococcus aureus was -16.88%; in the test with Escherichia coli, -13.89%.
In the case of `CC1=C(CO)C(c2ccc(C#N)cc2)C(C#N)=C(N)O1` (stereo unspecified), the values for the Inhibition in the test with Staphylococcus aureus and with Escherichia coli were 9.52% and 17.18%, respectively.
For `CCOC(=O)c1c(C)nc(NC2CCN(Cc3ccccc3)CC2)c(C#N)c1-c1ccccc1` the same measures were 43.62% and -5.95%.
For `CN(C)c1nc(N)c(C#N)cc1C#N` the same measures were 20.41% and 5.07%.
For `Cc1ccc2nc(Cl)c(/C=N/C(C)(C)C)cc2c1` the same measures were 28.46% and 12.92%.
For the compound `C#CCNc1nc(OC)c(C#N)c(-c2ccccc2)c1C#N`, the Inhibition in the test with Staphylococcus aureus is reported as 49.28%; in the test with Escherichia coli it was -4%.
For `COc1ccc(-c2cc(-c3cc4ccc(F)cc4nc3Cl)cc(=O)[nH]2)cc1` the same measures were 24.97% and -19.12%.
Turning to `N#Cc1c(N)nc(O)c(C#N)c1-c1ccccc1`, the Inhibition was 4.47% in the test on Staphylococcus aureus and -25.59% with Escherichia coli.
In the case of `Cl.ClCCCCN1CCCCC1`, the results for the Inhibition with Staphylococcus aureus and with Escherichia coli were 1.62% and -1.96%, respectively.
For `C#CCN(C)Cc1cc2cc(O)ccc2n1C.Cl` the same measures were 21.22% and -11.62%.
As to `Cc1ccc(C2CC2(N)C(=O)O)cc1.Cl` (stereo unspecified), the Inhibition in the test on Staphylococcus aureus amounted to 8.71%; in the test with Escherichia coli it was 6.19%.
For `C=C1CNc2c(C#N)c(-c3ccccc3)c(C#N)c(=N)n21`, in that order: 17.65% and -9.94%.
Take `Nc1c2c(nc3nc4ccccc4nc13)CCCC2`: the results for the Inhibition in the test on Staphylococcus aureus and with Escherichia coli were 36.81% and -11.07%, respectively.
For `CC#CCN.Cl`, in that order: 31.78% and 20.2%.
For `Cc1ccc(CNNC(=O)c2c[nH]c3ccccc23)cc1` the same measures were -8.4% and -3.7%.
In the case of `ClCCC1CCN(Cc2ccccc2)CC1`, the figures for the Inhibition in the test on Staphylococcus aureus and with Escherichia coli were 26.32% and 16.74%, respectively.
For `O=C(Cc1cccc2ccccc12)N/N=C/c1c[nH]c2ccccc12` the same measures were 12.36% and 15.45%.
For the compound `N#CC1(Br)C(=NBr)Oc2ccc3ccccc3c2C1c1cccc([N+](=O)[O-])c1` (stereo unspecified), the Inhibition in the test on Staphylococcus aureus is on record as 29.27%; with Escherichia coli it was -20.79%.
For `Cc1nc2c3c(C)nn(-c4ccccc4)c3ncn2n1`, in that order: 11.24% and 12.68%.
Consider `Cc1nc(NCc2ccccc2)c2cnn(-c3ccccc3)c2n1`, for which the Inhibition with Staphylococcus aureus is given as 7.38%; in the test with Escherichia coli, 5.64%.
`C#CCNc1nc(NC2CCN(Cc3ccccc3)CC2)c(C#N)c(-c2ccccc2)c1C#N`: the Inhibition is -5.25% in the test with Staphylococcus aureus and -23.87% in the test with Escherichia coli.
For `N#Cc1ccc(Br)cc1N`, in that order: 4.6% and 16.76%.
For `COc1ccc(C2C(C#N)=C(Cl)Oc3c2ccc2ccccc32)cc1OC` (stereo unspecified), in that order: -3.84% and -30%.
With `N#Cc1cc(C#N)c(N2CCCCC2)nc1Cl`, the Inhibition was found to be 15.2% with Staphylococcus aureus and 9.21% in the test with Escherichia coli.
For `CC(=NNC(N)=O)c1c[nH]c2ccccc12` the same measures were 2.54% and 16.24%.
As for `C#CCN1CCc2nc3nc(N(C)C)c(C#N)cc3c(N)c2C1`, the Inhibition in the test on Staphylococcus aureus is reported as 32.37%; in the test with Escherichia coli, -3.45%.
For `Cl.OCCCC1CCNCC1`, in that order: 22.6% and 13.14%.
For `COC1(N)Oc2ccc3ccccc3c2C(c2ccccc2)C1(Br)C#N` (stereo unspecified), in that order: 16.73% and 20.49%.
For `Cc1[nH]nc2c1C(c1cccc([N+](=O)[O-])c1)C(C#N)=C(N)O2` (stereo unspecified), in that order: 7.57% and 4.04%.
For `N#CC1=C(N)Oc2c(ccc3ccccc23)C1c1ccc(O)cc1` (stereo unspecified), the Inhibition with Staphylococcus aureus is 21.57%; in the test on Escherichia coli, -18.15%.
For `Cc1[nH]nc2c1C(c1ccc(O)c(O)c1)C(C#N)=C(N)O2` (stereo unspecified) the same measures were 9.09% and 8.02%.
For `C#CCN(C)c1nc(NCCCC2CCN(Cc3ccccc3)CC2)c(C#N)cc1C#N` the same measures were 1.12% and -10.35%.
For `O=C(Cc1c[nH]c2ccccc12)NN=Cc1ccccc1` the same measures were 3.3% and -3.03%.
Consider `NNC(=O)c1c[nH]c2ccc(OCc3ccccc3)cc12`, for which the Inhibition in the test on Staphylococcus aureus is reported as 2.88%; with Escherichia coli, 0.02%.
For the compound `O=C(Cc1c[nH]c2ccccc12)N/N=C/c1ccco1`, the Inhibition was 4.9% in the test on Staphylococcus aureus and -3.66% with Escherichia coli.
For `O=C1NC(=S)N/C1=C\c1c[nH]c2ccccc12` the same measures were 7.26% and 6.43%.
